Data: PubChem BioAssay (NCI)
About 83,000 compounds went through this panel and 20% of them were active in at least one assay; those are over-represented in the sample as a whole.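 Testing used 96-well plates and a 48-hour single-concentration exposure. Example: -40 means 40% of the starting cells died.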 Values without a mark were called inactive. Active and inactive are the calls of the source. The calls were made as follows: active = growth percent below 10; inactive = the rest.

Columns and labels:
Assay in all cases: NCI-60 one-dose screen, 48 h (100 = growth as untreated, 0 = no growth, -100 = all killed)
Settings in all cases: 10 µM unless noted
[1] = test system: NCI-H23 lung
[2] = test system: NCI-H322M lung
[3] = test system: HOP-62 NSCLC
[4] = test system: NCI-H460 lung
[5] = test system: HOP-92 NSCLC
[6] = test system: NCI-H522 lung
[7] = test system: A549/ATCC NSCLC
[8] = test system: 786-0 renal
[9] = test system: COLO 205 colon

SMILES | growth [1] | growth [2] | growth [3] | growth [4] | growth [5] | growth [6] | growth [7] | growth [8] | growth [9]
Cc1ccc2c(n1)C(=O)C(Cl)=C(Nc1cccc(C(F)(F)F)c1)C2=O | 52.3% | 108% | 141% | 101% | 107% | -28.8% (active) | 105% | 85.8% | 106%
O=C(CCCCCCN1CC(=O)N2[C@@H](c3ccccc3Br)c3[nH]c4ccccc4c3C[C@H]2C1=O)NO | 63.9% | 66.1% | 61.5% | 51.8% | 29% | -5.74% (active) | 88.4% | 87.3% | 42.8%
C=C(C)[C@@H]1CC[C@]2(COP(=O)(OCC)OCC)CC[C@]3(C)[C@H](CC[C@@H]4[C@@]5(C)CC[C@H](OP(=O)(OCC)OCC)C(C)(C)[C@@H]5CC[C@]43C)[C@@H]12 | 13.5% | 59.6% | 63.5% | 22.3% | 42.2% | 35.5% | 28.4% | 72.8% | 44.2%
CCOC(=O)c1ccc(NC2=CC(=O)C(C)=C(C)C2=O)cc1 | 51% | 104% | 70.5% | 98.4% | 113% | 87.5% | 117% | 106% | 
COc1ccc(/C=N\NC(=O)c2cnn(CC(O)c3ccccc3)c2N)cc1OCc1ccc(Cl)cc1 (stereo unspecified) | 74.7% | 85% | 84.1% | 44.3% | 86% | 92.7% | 62.9% | 96.2% | 72.8%
Clc1cccc(/C=N/Nc2nc(N/N=C/c3cccc(Cl)c3)nc(N3CCOCC3)n2)c1 | 70.6% | 53.8% | 110% | 78.2% | 65.4% | 13.9% | 46.6% | 30.6% | 36.9%
CN1CCN(c2ccc(Nc3nc(NCCNS(=O)(=O)c4ccc5ccccc5c4)c4sccc4n3)cc2)CC1 | 84.3% | 83.7% | 97.5% | 74.3% | 47.8% | 87.4% | 84.3% | 56.3% | 13.3%
CNC(=O)c1cc(N2CCc3cc(NC(=O)Nc4ccc(N5CCN(C)CC5)c(C(F)(F)F)c4)ccc32)ccn1 | 88.4% | 96.6% | 76.7% | 62.6% | 69% | 103% | 68.6% | 29.3% | 104%
Cn1ncc2c(C(=O)c3ccc(F)cc3)nc(C(C)(C)C)nc21 | 95.8% | 97.8% | 94.8% | 101% | 56.4% | 91.8% | 91.9% | 101% | 108%
CCS(=O)(=O)Nc1ccc(C(=O)CC2(O)C(=O)Nc3ccccc32)cc1 (stereo unspecified) | 92.5% | 98.4% | 94.6% | 105% |  | 105% | 107% | 108% | 93.8%
O=C(Nc1ccc(Cl)c(C(F)(F)F)c1)Nc1ccc2c(ccn2C(=O)c2cccc(F)c2)c1 | 10.3% | 73.1% | 54.5% | 13.2% | 5.69% (active) | 5.03% (active) | 30.6% | 42.4% | 25.3%
Oc1[nH]c2ccc(Cl)cc2c1N=Nc1nc(N=Nc2c(O)[nH]c3ccc(Cl)cc23)nc(N2CCOCC2)n1 | 17.2% | 78.1% | 37.6% | 88.2% | 26% | 5.09% (active) | 101% | 73.7% | 48.7%
Cc1ccccc1N1CCN(C2=C(Cl)C(=O)c3ncccc3C2=O)CC1 | 38.1% | 89.9% | 59.5% | 53.1% | 118% | -28% (active) | 99.6% | 91% | 31.8%
O=C(NNc1nc2cc(F)cc(F)c2n2cccc12)c1cccnn1 | 21.7% | 28.4% | 28.2% | 6.92% (active) | 75.4% | 0.0735% (active) | 17.5% | 14.3% | 16.3%
Nc1cc(C(=O)N/N=C\c2ccc(OC(F)F)c(OC3CCCC3)c2)nn1CC(O)c1ccccc1 (stereo unspecified) | 95.7% |  | 101% | 105% | 84.1% | 88.9% | 95.3% | 107% | 112%
CCOP(=O)(OCC)OC[C@]12CCC(C)(C)CC1C1=CC[C@@H]3[C@@]4(C)CCCNC(C)(C)[C@@H]4CC[C@@]3(C)[C@]1(C)CC2 (stereo partly specified) | 85.2% | 95.7% | 101% | 55.1% | 64.8% | 90.2% | 70.8% | 69.4% | 3.12% (active)
COC(=O)c1cccc(NC2=C(Cl)C(=O)C(C)=C(C)C2=O)c1 | 92.4% | 100% | 94.8% | 101% |  | 95.8% | 115% | 104% | 114%
CNC(=O)c1cc(-c2ccc(NC(=S)Nc3cccc(C(F)(F)F)c3)cc2)nc2cccnc12 | 92.4% | 96.1% | 102% | 99.4% | 85% | 89.7% | 96.9% | 96.7% | 104%
Brc1cccc(-c2cc(-c3cnc4c(c3)OCCO4)n[nH]2)c1 | 52.4% | 45.2% | 65% | 17.4% | 101% | 19.6% | 36.8% | 79% | 34.9%
CCOC(=O)c1ccccc1NC1=C(Cl)C(=O)c2nc(C)ccc2C1=O | 81.5% | 101% | 102% | 99.8% | 118% | 102% | 107% | 104% | 120%
